Laboratory results reported in PubChem BioAssay (NCI).
This is part of a sample that, as a whole, favours compounds with a hit. Of some 83,000 tested, about 20% had one in any assay.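 Single-dose data. Exposure time 48 hours. Values below 10 considered active.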 Values without a mark were called inactive. Activity calls are given as the source filed them.

Legend:
Experiment in all cases: NCI-60 one-dose screen, 48 h (100 = growth as untreated, 0 = no growth, -100 = all killed)
Conditions in all cases: 10 µM
[1] = test system: SN12C renal
[2] = test system: UO-31 renal
[3] = test system: TK-10 renal
[4] = test system: ACHN renal
[5] = test system: CAKI-1 renal
[6] = test system: A498 renal
[7] = test system: CCRF-CEM leukemia
[8] = test system: MOLT-4 leukemia
[9] = test system: SR leukemia
[10] = test system: RPMI-8226 leukemia
[11] = test system: OVCAR-8 ovarian
[12] = test system: OVCAR-5 ovarian
[13] = test system: OVCAR-4 ovarian
[14] = test system: SK-OV-3 ovarian
[15] = test system: IGROV1 ovarian
[16] = test system: OVCAR-3 ovarian
[17] = test system: HS 578T breast
[18] = test system: NCI/ADR-RES ovarian
[19] = test system: T-47D breast
[20] = test system: EKVX NSCLC

Nc1c(C(=O)Nc2cccc(Br)c2)sc2nc3c(cc12)C(O)CCC3 (configuration not stated)
growth [1]: 37.3% | growth [2]: 31.9% | growth [3]: 56.7% | growth [4]: 51.4% | growth [5]: 25.6% | growth [6]: -8.73% (active) | growth [7]: 12.2% | growth [8]: 14% | growth [9]: 3.95% (active) | growth [10]: 14.7% | growth [11]: 30.6% | growth [12]: 60.4% | growth [13]: 65.8% | growth [14]: 21.8% | growth [15]: 27.9% | growth [16]: -18.2% (active) | growth [17]: 28.3% | growth [18]: 24.5% | growth [19]: 47.4%

Clc1nc(Cl)c2c(ncn2C/C=C\Cn2cnc3c(Cl)nc(Cl)nc32)n1
growth [20]: -79.8% (active) | growth [1]: -5.17% (active) | growth [4]: -100% (active) | growth [5]: -100% (active) | growth [7]: -81% (active) | growth [8]: -59.4% (active) | growth [9]: -66.3% (active) | growth [11]: -83% (active) | growth [12]: -76.7% (active) | growth [13]: -69% (active) | growth [14]: 34.5% | growth [15]: -83.7% (active) | growth [16]: -98.9% (active) | growth [17]: -53% (active) | growth [18]: 11% | growth [19]: -47% (active)

COc1ccc2c(c1OC)O/C(=C\c1ncc([N+](=O)[O-])n1C)C2=O
growth [1]: 11.8% | growth [2]: -42.8% (active) | growth [3]: 14.7% | growth [4]: -2.65% (active) | growth [5]: -27.5% (active) | growth [6]: 68.8% | growth [7]: 4.93% (active) | growth [8]: 1.01% (active) | growth [9]: 6.02% (active) | growth [10]: 34.9% | growth [11]: -18.2% (active) | growth [12]: 53.7% | growth [13]: 78.9% | growth [14]: 24.8% | growth [15]: -14.8% (active) | growth [16]: -24.2% (active) | growth [17]: 46.5% | growth [18]: 15.1% | growth [19]: 94.8%

CN(C)CCN1C(=O)c2cccc3c(-c4ccc5ncn(C6CCCCC6)c5c4)ccc(c23)C1=O
growth [1]: 19.3% | growth [2]: 2.42% (active) | growth [3]: 26.7% | growth [4]: 13.8% | growth [5]: 25% | growth [6]: 4.69% (active) | growth [7]: 15.4% | growth [8]: -18.7% (active) | growth [9]: 3.59% (active) | growth [10]: 7.51% (active) | growth [11]: 14.7% | growth [12]: 35.8% | growth [13]: 30.8% | growth [14]: 23% | growth [15]: 20.4% | growth [16]: 37.6% | growth [17]: 40.8% | growth [18]: 20.1% | growth [19]: 27.8%

COc1ccc2c(c1)[n+]([O-])c(C#N)c(NC(=O)c1ccco1)[n+]2[O-]
growth [20]: 119% | growth [1]: 110% | growth [3]: 112% | growth [4]: 95.1% | growth [5]: 96.5% | growth [7]: 220% | growth [8]: 93.3% | growth [9]: 87.4% | growth [11]: 65.3% | growth [12]: 111% | growth [13]: 93.8% | growth [14]: 91.2% | growth [16]: 113% | growth [17]: 92.5% | growth [18]: 111% | growth [19]: 91.5%

COc1cc2cc3c(nc2cc1OC)CCN3Cc1ccc(NC(=O)Nc2ccc(F)cc2F)cc1
growth [1]: 79.9% | growth [2]: 68.9% | growth [3]: 94.6% | growth [4]: 85.2% | growth [5]: 62.3% | growth [6]: 49.4% | growth [7]: 71.7% | growth [8]: 58.9% | growth [9]: 62.1% | growth [10]: 66% | growth [11]: 79.7% | growth [12]: 105% | growth [13]: 61.2% | growth [14]: 84% | growth [15]: 89.8% | growth [16]: 84.1% | growth [17]: 99.7% | growth [18]: 73% | growth [19]: 52.1%

Nc1c(C(=O)Nc2cccc3ccccc23)sc2nc3c(cc12)C(=O)CCC3
growth [1]: 30.8% | growth [2]: 53% | growth [3]: 74.7% | growth [4]: 34.5% | growth [5]: 23.2% | growth [6]: -17.6% (active) | growth [7]: 7.9% (active) | growth [8]: 11.1% | growth [9]: 4.39% (active) | growth [10]: 15.7% | growth [11]: 21% | growth [12]: 40.3% | growth [13]: 47.7% | growth [14]: 5.64% (active) | growth [15]: 23.7% | growth [16]: -26.7% (active) | growth [17]: 14.2% | growth [18]: 2.15% (active) | growth [19]: 47.5%

C#Cc1ccc(-n2c(/C=C/c3ccc(O)c(OC)c3)nc3ncccc3c2=O)cc1
growth [1]: 98.4% | growth [2]: 73.9% | growth [3]: 139% | growth [4]: 97.3% | growth [5]: 96% | growth [6]: 94% | growth [7]: 91.4% | growth [8]: 86.1% | growth [9]: 80.9% | growth [10]: 83.5% | growth [11]: 97.1% | growth [12]: 108% | growth [13]: 80.8% | growth [14]: 107% | growth [15]: 95.6% | growth [16]: 100% | growth [17]: 104% | growth [18]: 109% | growth [19]: 91.1%

CCCCCCN1CCN(Cc2ccc(N(CC)CC)cc2)C(=O)C1=O
growth [1]: 50.8% | growth [2]: 34.8% | growth [3]: 25.4% | growth [4]: 52.4% | growth [5]: 41.6% | growth [6]: -4.48% (active) | growth [7]: 9.18% (active) | growth [8]: 19.1% | growth [9]: 3.37% (active) | growth [10]: 4.35% (active) | growth [11]: 28.3% | growth [12]: 58.8% | growth [13]: 54.6% | growth [14]: 32.5% | growth [15]: 32.1% | growth [16]: 5.54% (active) | growth [17]: 20.6% | growth [18]: 0.986% (active) | growth [19]: 25.5%

N#Cc1cc(-c2cc3ccccc3o2)oc1N
growth [20]: -26.4% (active) | growth [1]: 8.73% (active) | growth [3]: 11.9% | growth [4]: 1.36% (active) | growth [5]: -10.4% (active) | growth [7]: -29.6% (active) | growth [8]: -12.4% (active) | growth [9]: -23.5% (active) | growth [11]: 4.89% (active) | growth [12]: 20.9% | growth [13]: 20.5% | growth [15]: 7.67% (active) | growth [16]: -7.74% (active) | growth [17]: -37.9% (active) | growth [18]: 11.1% | growth [19]: 27.9%

COc1cc(Nc2ncnc(Nc3ccc4c(n3)NC(=O)C(C)(C)O4)n2)cc(OC)c1OC
growth [1]: 18.9% | growth [2]: -6.15% (active) | growth [3]: -36.4% (active) | growth [4]: 14.6% | growth [5]: -10.2% (active) | growth [6]: -75.1% (active) | growth [7]: 25.1% | growth [8]: 33.9% | growth [9]: 9.18% (active) | growth [10]: 20.6% | growth [11]: 24.1% | growth [12]: 29.3% | growth [13]: 39.8% | growth [14]: -19.6% (active) | growth [15]: -46.1% (active) | growth [16]: 35.9% | growth [17]: -20.4% (active) | growth [18]: 34.2% | growth [19]: 34.5%

CN(C)c1ccc(/C=C/C=N/NC(=O)c2cc(O)c(O)c(O)c2)cc1
growth [1]: 105% | growth [2]: 65.9% | growth [3]: 101% | growth [4]: 76.8% | growth [5]: 93.4% | growth [6]: 88.1% | growth [7]: 16.1% | growth [8]: 48% | growth [9]: 32.9% | growth [10]: 99.9% | growth [11]: 89.3% | growth [12]: 102% | growth [13]: 67.8% | growth [14]: 99.3% | growth [15]: 100% | growth [16]: 90.9% | growth [17]: 100% | growth [18]: 102% | growth [19]: 25.3%

Clc1ccccc1N=Cc1ccc2c(c1)OCO2
growth [1]: 92% | growth [2]: 80% | growth [3]: 107% | growth [4]: 111% | growth [5]: 93.6% | growth [6]: 102% | growth [7]: 88.8% | growth [8]: 87.9% | growth [9]: 89% | growth [10]: 96.2% | growth [11]: 103% | growth [12]: 105% | growth [13]: 104% | growth [14]: 108% | growth [15]: 111% | growth [16]: 116% | growth [17]: 117% | growth [18]: 106% | growth [19]: 109%

C[C@]12CC[C@@H]3c4ccc(O)cc4C[C@@H](O)[C@H]3[C@@H]1CC[C@@H]2O
growth [1]: 100% | growth [2]: 86.5% | growth [3]: 111% | growth [4]: 105% | growth [5]: 87.6% | growth [6]: 79.6% | growth [7]: 103% | growth [8]: 109% | growth [9]: 91.4% | growth [10]: 103% | growth [11]: 106% | growth [12]: 111% | growth [13]: 105% | growth [14]: 116% | growth [15]: 99.7% | growth [16]: 114% | growth [17]: 117% | growth [18]: 113% | growth [19]: 118%

Clc1ccc(Nc2ccnc(NCCCNc3ccnc4cc(Cl)ccc34)n2)cc1
growth [1]: -51.6% (active) | growth [2]: -46.2% (active) | growth [3]: -82.9% (active) | growth [4]: -93.9% (active) | growth [5]: -71.5% (active) | growth [6]: -4.52% (active) | growth [7]: -19.9% (active) | growth [8]: -31.5% (active) | growth [9]: -55.5% (active) | growth [10]: -62.1% (active) | growth [11]: -49% (active) | growth [12]: 18.3% | growth [13]: 6.79% (active) | growth [14]: -32% (active) | growth [15]: -6.05% (active) | growth [16]: -19% (active) | growth [17]: -56.7% (active) | growth [18]: 4.05% (active) | growth [19]: -63.7% (active)

CC(=O)O[C@]1(C)CC[C@H]2[C@H](CNCCc3ccc(Cl)cc3)C(=O)O[C@@H]2C2=C(C)C(=O)C[C@H]21
growth [1]: 94.2% | growth [2]: 78.1% | growth [3]: 97.7% | growth [4]: 96.2% | growth [5]: 98.5% | growth [6]: 86.9% | growth [7]: 83.6% | growth [8]: 71% | growth [9]: 81.4% | growth [10]: 64.7% | growth [11]: 93.1% | growth [12]: 100% | growth [13]: 87.4% | growth [14]: 101% | growth [15]: 97.5% | growth [16]: 99.2% | growth [17]: 150% | growth [18]: 109% | growth [19]: 92.3%

CC1(O)CCC2CC3OC3(C)CCC3OC3(C)CCC1C2(C)C (configuration not stated)
growth [20]: 93.5% | growth [1]: 104% | growth [3]: 109% | growth [4]: 102% | growth [5]: 100% | growth [7]: 267% | growth [8]: 104% | growth [9]: 116% | growth [11]: 83% | growth [12]: 109% | growth [13]: 109% | growth [14]: 104% | growth [15]: 89.5% | growth [16]: 69.4% | growth [17]: 89.4% | growth [18]: 109% | growth [19]: 104%
